Hits are enriched below; roughly 2.8% of the tested compounds scored in any of these assays.
SNCA expr inh: reduces expression of the alpha-synuclein gene | HEK-293 SNCA-luciferase knock-in, luminescence, 24 h | Potency, µM (series often up to 57.2 µM), for inactives: at the top dose activity change, negative = inhibition, usual class: inhibitors | 140,000 compounds, 0.17% hits | AID 1671194;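 note: potency is the fitted concentration of half-maximal effect; plate controls were DMSO cells for no effect and cell-free wells for full effect; nearly all actives have a fitted effect of over 45% in size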
IP6K1 inhibitor: blocks human inositol hexakisphosphate kinase 1. 140,000 compounds, 0.81% hits. Q92551. IP6K1 kinase, ADP-Glo luminescence, 2 h; stronger effect = lower value. activity change, % (series mostly up to about 58 µM); in the data active = activity change below about -25%; note: % is set by controls: 0 for no effect and ±100 for the full control effect
Target sequence (Q92551 whole entry, looked up): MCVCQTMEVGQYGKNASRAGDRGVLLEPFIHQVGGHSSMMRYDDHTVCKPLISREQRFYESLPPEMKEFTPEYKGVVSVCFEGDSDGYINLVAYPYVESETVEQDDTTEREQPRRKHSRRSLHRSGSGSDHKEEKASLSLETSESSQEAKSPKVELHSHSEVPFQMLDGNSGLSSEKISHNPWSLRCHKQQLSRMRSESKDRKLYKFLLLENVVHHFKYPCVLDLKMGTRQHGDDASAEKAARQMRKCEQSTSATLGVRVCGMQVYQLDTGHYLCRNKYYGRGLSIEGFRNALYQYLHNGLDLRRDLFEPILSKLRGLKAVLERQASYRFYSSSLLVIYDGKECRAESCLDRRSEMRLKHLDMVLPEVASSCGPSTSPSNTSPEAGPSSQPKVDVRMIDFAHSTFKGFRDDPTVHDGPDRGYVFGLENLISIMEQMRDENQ
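ADP-Glo luminescence measures ADP made by human IP6K1 during a 2 h RT reaction with ATP/IP6 (mix at 1.3 mM/130 uM); top library doses 57.5 and 19.1 uM final.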
KDM5B inhibitor: KDM5B demethylase inhibition; Q9UGL1; KDM5B demethylase, FDH-coupled NADH fluorescence (FDH is formaldehyde dehydrogenase); Potency, µM (series often up to 57.7 µM), most hits filed as inhibitors; 220,000 compounds, 2.6% hits; AID 1347165; note: potency is the fitted concentration of half-maximal effect; 0% is about no effect; nearly all actives have a fitted effect of over 70% in size
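qHTS format, multiple compound concentrations. Buffer 50 mM HEPES pH 7.5/0.01% Tween-20; 200 nM KDM5BΔAP final; 10 min compound preincubation; substrate-mix levels 12.5 µM peptide, 25 µM α-KG, 0.25 mM NAD⁺; 30 min RT; ΔRFU.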
SNCA viab count: counter-screen for SNCA expression inhibitors: cell viability | 150,000 compounds, 0.12% hits | Potency, µM (highest dose often 57.1 µM), for the others: at the top dose activity change, negative = cytotoxicity, hits mostly cytotoxic | HEK-293-SNCA-luc viability, GF-AFC fluorescence, 24 h;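 note: potency is the fitted concentration of half-maximal effect; 0% = DMSO-treated cells and -100% = medium-only wells without cells; nearly all actives have a fitted effect of over 30% in size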
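HEK-293-SNCA-luc cells (1500/well) plated 24 h, then exposed 24 h to a dilution series; GF-AFC added 30 min at 37C, fluorescence 405/540 nm; normalised to medium-only and DMSO wells, Hill fit.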
* marks the source's active call; other numbers are inactive results; i = inactive; ? = inconclusive; / = not tested or not shown; [ ] = dose if it differs, or a comment. Unless noted, calls come from the whole dose curve; as a rule, active = well fitted curve in the direction sought with a large enough effect; inconclusive = small, poorly fitted or top-dose-only effect, or another doubt; inactive = no such curve, though single readings can be large; an effect the other way counts as inactive or inconclusive.

SMILES	SNCA expr inh	IP6K1 inhibitor	KDM5B inhibitor	SNCA viab count
Cc1nc(NC2CCCC2)ncc1C(=O)O	-8.5%	-3.4	?	7.8%
CCCc1noc(-c2cccn3c(CNC(=O)C4CCCC4)nnc23)n1	9.9%	8.0	28.2µM*	-3.5%
Cc1n[nH]c(C)c1C(NC(=O)c1c(C)c2cccc(C)c2n1C)C(=O)O (configuration not stated)	-2.6%	-6.4	i	3.7%
CC(=O)c1ccc(NC(=O)Cn2c(-c3ccc(Cl)cc3)nc(C)cc2=O)cc1	0.0%	10.7	i	-19.2%
CN(C)C[C@@H]1CN(c2ncccn2)C[C@H]1NC(=O)c1ccccc1C(F)(F)F	-11.0%	21.4	22.4µM*	2.3%
CC(C(=O)NC(=O)NC1CCCC1)N(C)Cc1cccc(F)c1 (configuration not stated)	/	/	i	/
COCc1nc2nc(-c3ccccc3)c(-c3ccc(N4CCN(C)CC4)nc3)cc2n1C	-5.8%[87.6 µM]	2.9	35.5µM*	0.7%[87.6 µM]
CN(C)C[C@@H]1CN(c2ncccn2)C[C@H]1NC(=O)c1cnccn1	-0.8%	20.0	25.1µM*	4.5%
COCCCNC(=O)C1CC(=O)N(c2n[nH]c3ccccc23)C1 (configuration not stated)	-16.8%	4.6	i	-10.3%
COc1ccc(-c2ccnc(N[C@H]3CO[C@H]4[C@@H]3OC[C@@H]4NC(=O)CCCC(=O)O)n2)cc1	-11.7%	-2.9	31.6µM*	-1.4%
O=C1Nc2ccc(/C=C/c3ccccc3)cc2C(=O)N2CC[C@H](NS(=O)(=O)c3cccs3)[C@@H]12	?	-7.4	31.6µM*	-18.7%
O=C(Cn1c(=O)ccc2cc(S(=O)(=O)N3CCCC3)ccc21)NCc1ccco1	/	/	i	/
C#CCN[C@H]1C[C@@H]2c3[nH]c4ccccc4c3C[C@@H](C(=O)OC)N2[C@H](c2ccc(F)cc2)C1	?	-1.2	39.8µM*	?
CN(C)C(=O)c1cnn2ncccc12	36.6%[87.6 µM]	11.1	31.6µM*	0.3%[87.6 µM]
COc1ccc(OCC(O)CN2CCC(=O)N(C3CC3)Cc3ccccc32)cc1 (configuration not stated)	/	9.8	/	/
Cc1nn(CC(=O)N2CCCCC2)c(=O)c2cc3occc3n12	63.6%	14.1	i	?
Cc1cc2oc(C(=O)Nc3ccc(OC(F)F)cc3)cc(=O)c2cc1C	/	/	i	/
CCS(=O)(=O)N1CCC[C@H](n2c(=O)n(C)c3cccnc32)C1	14.1%	14.6	i	8.0%
CN(C)C[C@@H]1CN(c2ncccn2)C[C@H]1NS(=O)(=O)c1cccnc1	6.0%	2.4	25.1µM*	-7.8%
COC(=O)CNC(=O)c1cc(Br)cn2ccnc12	4.0%[87.6 µM]	-7.7	31.6µM*	4.0%[87.6 µM]
O=C(O)COCC(=O)N[C@H]1CCN2C(=O)c3cc(-c4ccccc4F)ccc3NC(=O)[C@H]12	-0.4%	-8.4	i	-0.7%
O=c1[nH]ccn1C1CCN(Cc2ccc(C(F)(F)F)cc2)CC1	-2.7%[87.6 µM]	12.1	i	-1.2%[87.6 µM]
COC[C@@H]1CN(C(=O)c2cccc3[nH]ccc23)C[C@H]1c1nc(C)no1	4.8%	-6.4	20µM*	0.4%
Cc1ccc(C)c(-c2cc3c(=O)n(CCNC(=O)c4cccc(N(C)C)c4)ccn3n2)c1	?	7.3	31.6µM*	?
Cc1cc2cc(-c3c(C)noc3C)nc(Nc3ccccn3)c2o1	2.4%[87.6 µM]	-3.8	?	-11.0%[87.6 µM]
SMILES	SNCA expr inh	IP6K1 inhibitor	KDM5B inhibitor	SNCA viab count
CN(C)c1cccc(C(=O)NC2CCN(c3cc(-c4ccc(Cl)cc4)[nH]n3)CC2)c1	177.5%	15.6	31.6µM*	-4.7%
C#CCNC(=O)c1cc(-c2ccc(Cl)cc2)nc2c1cnn2C	-2.8%[87.6 µM]	-7.9	/	-10.2%[87.6 µM]
O=C(NCCc1ccc(F)cc1)c1ccccn1	/	/	i	/
CCOc1cc(-c2noc(-c3nnn4c3COC(c3ccc(F)cc3)C4)n2)ccc1OC (configuration not stated)	12.3%	2.7	25.1µM*	1.4%
O=C(O)COCC(=O)N[C@H]1CCN2C(=O)c3cc(/C=C/c4ccccc4)ccc3NC(=O)[C@H]12	-11.9%	-0.9	31.6µM*	4.0%
O=C(CCCc1ccccc1)N1CCC(c2nc(C3CCOCC3)no2)C1 (configuration not stated)	-4.0%	7.9	i	-4.4%
Cc1noc(C)c1CCC(=O)NC1CCc2nnc(C)n2CC1 (configuration not stated)	12.4%	-3.8	i	-4.8%
O=C(NCc1ccc(-c2ccc(F)cc2)o1)C1CC(=O)N(Cc2cccnc2)C1 (configuration not stated)	23.9%	0.4	25.1µM*	-1.9%
COCCN1C(=O)c2ccccc2C(C(=O)Nc2ccc(C)cc2Cl)C12CCCC2 (configuration not stated)	?	7.3	28.2µM*	-6.6%
CCOc1ccc(-c2cc3c(=O)n(CCNC(=O)c4ccccc4)ccn3n2)cc1	41.3%	-1.5	i	-1.7%
CN(Cc1ccc(CN2CCCC(O)(CO)C2)o1)S(C)(=O)=O (configuration not stated)	3.6%	4.1	i	-1.6%
O=C(O)CCC(=O)N[C@H]1CCN2C(=O)c3cc(/C=C/c4ccccc4)ccc3NC(=O)[C@H]12	-6.2%[87.6 µM]	-9.3	39.8µM*	-11.9%[87.6 µM]
c1ccc(-c2noc(-c3cncnc3NCCc3cccs3)n2)cc1	6.0%	-7.2	28.2µM*	6.4%
Cc1cc2ccccc2n1CC(=O)NC1CCCCC1	/	/	i	/
CCOc1ccc(C2Cn3nnc(-c4nc(-c5cccc(C)c5)no4)c3CO2)cc1 (configuration not stated)	25.9%	-14.3	20µM*	-13.1%
Cc1cccc(CN2CCCn3nc(C)c(-c4ccccc4-c4ccccc4)c32)n1	4.47µM*	2.6	?	?
O=C(NCCc1ccc(Cl)cc1)c1nc(-c2cccc(C(F)(F)F)c2)c2ccccn12	-12.4%	-2.6	25.1µM*	8.2%
COc1ccc(CNC(=O)c2cc(-c3ccc(F)cc3)cc3ncn(C)c23)cc1OC	76.9%[87.6 µM]	-10.2	i	6.8%[87.6 µM]
COCCCNC(=O)C1(CCO)CCN(c2ncccn2)C1 (configuration not stated)	-19.0%	-2.1	?	-4.3%
Clc1cccc(-n2c(SCc3nnnn3-c3ccccc3)nnc2N2CCCC2)c1	/	/	i	/
CN(C)C[C@@H]1CN(c2ncccn2)C[C@H]1NC(=O)c1ccncn1	-11.0%	4.6	31.6µM*	8.4%
Cc1cc2c(-c3cccc(O)c3)nc(-c3c(C)noc3C)cc2[nH]1	73.5%[87.6 µM]	-13.3	i	-10.3%[87.6 µM]
Cc1cccc(-c2noc([C@@H]3Cc4nc[nH]c4CN3Cc3ccc(C(=O)O)cc3)n2)c1	?	-8.5	31.6µM*	2.7%[87.6 µM]
CC(C)NC(=O)N1CCC(N2C(=O)C3(CCCC3)C2c2ccccc2)CC1 (configuration not stated)	-5.0%	8.6	i	0.0%[12.5 µM]
O=C(NCC(F)(F)F)c1cc(Br)cn2ccnc12	25.4%[87.6 µM]	1.9	35.5µM*	4.4%[87.6 µM]
CC(C)(Oc1nn(CC2CCOCC2)c2ccccc12)C(=O)NCc1ccncc1	-2.5%[87.6 µM]	-6.2	i	0.4%[87.6 µM]
Cc1ccc2c(C(=O)NCc3ccc(C(F)(F)F)cc3)cc(NC(=O)C(C)C)cc2n1	-26.8%	9.5	15.8µM*	-4.3%
